# Measurements from the supplement of paper PMC4709259.
# Counter-ions that a name gives are not always drawn. ± gives the standard deviation.
# Tested on: Jurkat
# Assay: mean cell size (FSC-A) relative to DMSO control (fraction of control); higher = larger cells
# Conditions: 48 h
# Method in brief: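 Jurkat cells at 600 cells/µl were incubated for 1 h and then treated for 48h with the Enzo Screen-Well FDA Approved Drug Library v2.0 at 25µM, with DMSO at 0.9% (v/v) final. Compounds that reduced counts below 20% of controls were retested in 10-fold dilutions down to 25nM. Cell count and mean cell size, taken as forward scatter area, were measured by flow cytometry relative to solvent-only controls. Each plate carried 6-12 controls, and values are means of 3 biological replicates.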
row,Compound,mean cell size
1,CC1C=CC=CCCC=CC=CC=CC=CC(OC2OC(C)C(O)C(N)C2O)CC2OC(O)(CC(O)C(O)CCC(O)CC(O)CC(O)CC(=O)OC(C)C(C)C1O)CC(O)C2C(=O)O (stereo unspecified) [Nystatin] (concentration: 25 µM),0.8944 ± 0.0084
2,CC(C)c1cccc(C(C)C)c1O [Propofol] (concentration: 25 µM),0.972 ± 0.025
3,C[N+]1(C)[C@@H]2CC(OC(=O)[C@H](CO)c3ccccc3)C[C@H]1[C@@H]1O[C@@H]12 (stereo partly drawn) [Methscopolamine Bromide ((-)-Scopolamine Methyl Bromide)] (concentration: 25 µM),1.05 ± 0.046
4,CN1C[C@H](C(=O)N[C@]2(C)O[C@@]3(O)[C@@H]4CCCN4C(=O)[C@H](Cc4ccccc4)N3C2=O)C=C2c3cccc4[nH]cc(c34)C[C@H]21 [Ergotamine Tartrate] (concentration: 25 µM),1.07 ± 0.054
5,C[C@]12CC[C@@H]3c4ccc(OC(=O)N(CCCl)CCCl)cc4CC[C@H]3[C@@H]1CC[C@@H]2OP(=O)(O)O [Estramustine Phosphate·Na] (concentration: 25 µM),0.958 ± 0.045
6,NCC(CC(=O)O)c1ccc(Cl)cc1 (stereo unspecified) [Baclofen] (concentration: 25 µM),0.985 ± 0.044
7,CC(C)C[C@H]1C(=O)N2CCC[C@H]2[C@]2(O)O[C@](NC(=O)[C@@H]3C=C4c5cccc6[nH]c(Br)c(c56)C[C@H]4N(C)C3)(C(C)C)C(=O)N12 [Bromocriptine Mesylate] (concentration: 25 µM),0.939 ± 0.031
8,CN1C[C@H](C(=O)N[C@]2(C)O[C@@]3(O)[C@@H]4CCCN4C(=O)[C@H](Cc4ccccc4)N3C2=O)C[C@@H]2c3cccc4[nH]cc(c34)C[C@H]21 [Dihydroergotamine Mesylate] (concentration: 25 µM),1 ± 0.027
9,Cc1cccc([C@H](C)c2c[nH]cn2)c1C [Dexmedetomidine·HCl] (concentration: 25 µM),0.942 ± 0.06
10,COc1ccc(C(CN(C)C)C2(O)CCCCC2)cc1 (stereo unspecified) [Venlafaxine·HCl] (concentration: 25 µM),0.987 ± 0.021
11,Cc1nnc2n1-c1ccc(Cl)cc1C(c1ccccc1Cl)=NC2 [Triazolam] (concentration: 25 µM),0.935 ± 0.05
12,CCN(C(C)=O)c1cccc(-c2ccnc3c(C#N)cnn23)c1 [Zaleplon] (concentration: 25 µM),1 ± 0.059
13,CCCCCCC(=O)O[C@H]1CC[C@H]2[C@@H]3CCC4=CC(=O)CC[C@]4(C)[C@H]3CC[C@]12C [Testosterone Enanthate] (concentration: 25 µM),0.954 ± 0.047
14,COc1cc2c(c(OC)c1OC)-c1ccc(OC)c(=O)cc1[C@@H](NC(C)=O)CC2 [Colchicine] (concentration: 25 nM),0.967 ± 0.026
15,CC(=O)O[C@H]1C[C@@H]2CC[C@@H]3[C@H](CC[C@@]4(C)[C@H]3C[C@H]([N+]3(C)CCCCC3)[C@@H]4OC(C)=O)[C@@]2(C)C[C@@H]1[N+]1(C)CCCCC1 [Pancuronium·2Br] (concentration: 25 µM),0.963 ± 0.015
16,O=C1CN=C(c2ccccc2Cl)c2cc([N+](=O)[O-])ccc2N1 [Clonazepam] (concentration: 25 µM),1.02 ± 0.06
17,N[C@@H]1C[C@H]1c1ccccc1.N[C@H]1C[C@@H]1c1ccccc1 [Tranylcypromine Hemisulfate] (concentration: 25 µM),0.926 ± 0.0078
18,O=P1(NCCCl)OCCCN1CCCl (stereo unspecified) [Ifosfamide] (concentration: 25 µM),0.938 ± 0.026
19,O=c1[nH]c2ccccc2n1C1CCN(CCCC(c2ccc(F)cc2)c2ccc(F)cc2)CC1 [Pimozide] (concentration: 2.5 µM),1.08 ± 0.033
20,O=C1CC[C@@]2(O)[C@H]3Cc4ccc(O)c5c4[C@@]2(CCN3CC2CC2)[C@H]1O5 [Naltrexone·HCl] (concentration: 2.5 µM),0.985 ± 0.049
21,C=CCN1C[C@H](C(=O)N(CCCN(C)C)C(=O)NCC)C[C@@H]2c3cccc4[nH]cc(c34)C[C@H]21 [Cabergoline] (concentration: 25 µM),0.889 ± 0.02
22,O=[N+]([O-])O[C@H]1CO[C@H]2[C@@H]1OC[C@H]2O[N+](=O)[O-] [Isosorbide Dinitrate] (concentration: 25 µM),0.945 ± 0.023
23,Oc1ccc2c(c1)[C@@]13CCCC[C@@]1(O)[C@@H](C2)N(CC1CCC1)CC3 [Butorphanol-(+)-Tartrate (Schedule Iv)] (concentration: 25 µM),0.952 ± 0.049

# Tested on: Jurkat
# Assay: cell count relative to DMSO control (fraction of control); higher = more cells (less growth inhibition)
# Conditions: 48 h
row,Compound,cell count
1,Nc1ccncc1 [Dalfampridine (4-Aminopyridine)] (concentration: 25 µM),0.646 ± 0.16
2,CC(C)C[C@H](CN)CC(=O)O [Pregabalin] (concentration: 25 µM),0.592 ± 0.12
3,CN1[C@@H]2CC[C@H]1C[C@@H](OC(=O)C(CO)c1ccccc1)C2 (stereo partly specified) [Atropine Sulfate Monohydrate] (concentration: 25 µM),0.677 ± 0.057
4,C=CCN1CC[C@]23c4c5ccc(O)c4O[C@H]2C(=O)CC[C@@]3(O)[C@H]1C5 [Naloxone·HCl] (concentration: 25 µM),0.96 ± 0.071
5,O=C(O)CCCc1ccc(N(CCCl)CCCl)cc1 [Chlorambucil] (concentration: 250 nM),0.352 ± 0.089
6,CCOC(=O)CC(SP(=S)(OC)OC)C(=O)OCC (stereo unspecified) [Malathion] (concentration: 25 µM),1.06 ± 0.074
7,O=P1(N(CCCl)CCCl)NCCCO1 (stereo unspecified) [Cyclophosphamide (Free Base)] (concentration: 25 µM),0.623 ± 0.15
8,COc1cc2c(cc1OC)C1CC(=O)C(CC(C)C)CN1CC2 (stereo unspecified) [Tetrabenazine] (concentration: 25 µM),0.833 ± 0.093
9,CC(C)N(CCC(C(N)=O)(c1ccccc1)c1ccccn1)C(C)C (stereo unspecified) [Disopyramide] (concentration: 25 µM),0.733 ± 0.14
10,C=C1C[C@@H]2[C@H](CC[C@]3(C)C(=O)CC[C@@H]23)[C@@]2(C)C=CC(=O)C=C12 [Exemestane] (concentration: 25 µM),0.422 ± 0.12
11,CCOC(=O)c1cncn1[C@H](C)c1ccccc1 [Etomidate] (concentration: 25 µM),0.854 ± 0.055
12,CC1C=CC=CCCC=CC=CC=CC=CC(OC2OC(C)C(O)C(N)C2O)CC2OC(O)(CC(O)C(O)CCC(O)CC(O)CC(O)CC(=O)OC(C)C(C)C1O)CC(O)C2C(=O)O (stereo unspecified) [Nystatin] (concentration: 25 µM),0.729 ± 0.11
13,CC(C)c1cccc(C(C)C)c1O [Propofol] (concentration: 25 µM),1.11 ± 0.027
14,C[N+]1(C)[C@@H]2CC(OC(=O)[C@H](CO)c3ccccc3)C[C@H]1[C@@H]1O[C@@H]12 (stereo partly drawn) [Methscopolamine Bromide ((-)-Scopolamine Methyl Bromide)] (concentration: 25 µM),0.683 ± 0.089
15,CN1C[C@H](C(=O)N[C@]2(C)O[C@@]3(O)[C@@H]4CCCN4C(=O)[C@H](Cc4ccccc4)N3C2=O)C=C2c3cccc4[nH]cc(c34)C[C@H]21 [Ergotamine Tartrate] (concentration: 25 µM),0.745 ± 0.057
16,C[C@]12CC[C@@H]3c4ccc(OC(=O)N(CCCl)CCCl)cc4CC[C@H]3[C@@H]1CC[C@@H]2OP(=O)(O)O [Estramustine Phosphate·Na] (concentration: 25 µM),0.781 ± 0.051
17,NCC(CC(=O)O)c1ccc(Cl)cc1 (stereo unspecified) [Baclofen] (concentration: 25 µM),0.555 ± 0.08
18,CC(C)C[C@H]1C(=O)N2CCC[C@H]2[C@]2(O)O[C@](NC(=O)[C@@H]3C=C4c5cccc6[nH]c(Br)c(c56)C[C@H]4N(C)C3)(C(C)C)C(=O)N12 [Bromocriptine Mesylate] (concentration: 25 µM),0.288 ± 0.21
19,CN1C[C@H](C(=O)N[C@]2(C)O[C@@]3(O)[C@@H]4CCCN4C(=O)[C@H](Cc4ccccc4)N3C2=O)C[C@@H]2c3cccc4[nH]cc(c34)C[C@H]21 [Dihydroergotamine Mesylate] (concentration: 25 µM),0.297 ± 0.092
20,Cc1cccc([C@H](C)c2c[nH]cn2)c1C [Dexmedetomidine·HCl] (concentration: 25 µM),0.375 ± 0.13
21,COc1ccc(C(CN(C)C)C2(O)CCCCC2)cc1 (stereo unspecified) [Venlafaxine·HCl] (concentration: 25 µM),0.498 ± 0.12
22,Cc1nnc2n1-c1ccc(Cl)cc1C(c1ccccc1Cl)=NC2 [Triazolam] (concentration: 25 µM),0.992 ± 0.11
23,CCN(C(C)=O)c1cccc(-c2ccnc3c(C#N)cnn23)c1 [Zaleplon] (concentration: 25 µM),0.664 ± 0.14
24,CCCCCCC(=O)O[C@H]1CC[C@H]2[C@@H]3CCC4=CC(=O)CC[C@]4(C)[C@H]3CC[C@]12C [Testosterone Enanthate] (concentration: 25 µM),0.703 ± 0.12
25,COc1cc2c(c(OC)c1OC)-c1ccc(OC)c(=O)cc1[C@@H](NC(C)=O)CC2 [Colchicine] (concentration: 25 nM),0.071 ± 0.007
26,CC(=O)O[C@H]1C[C@@H]2CC[C@@H]3[C@H](CC[C@@]4(C)[C@H]3C[C@H]([N+]3(C)CCCCC3)[C@@H]4OC(C)=O)[C@@]2(C)C[C@@H]1[N+]1(C)CCCCC1 [Pancuronium·2Br] (concentration: 25 µM),1.12 ± 0.09
27,O=C1CN=C(c2ccccc2Cl)c2cc([N+](=O)[O-])ccc2N1 [Clonazepam] (concentration: 25 µM),0.659 ± 0.12
28,N[C@@H]1C[C@H]1c1ccccc1.N[C@H]1C[C@@H]1c1ccccc1 [Tranylcypromine Hemisulfate] (concentration: 25 µM),0.931 ± 0.063
